This note sets out measurements from PubChem BioAssay (NCI).

This is part of a sample that, as a whole, favours compounds with a hit. Of some 83,000 tested, about 20% had one in any assay.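 The test compound was applied at a single concentration to cells in 96-well plates for 48 hours, and percent growth was recorded.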 Values without a mark were called inactive. Calls of active or inactive are those of the source. Rule for the calls: active = growth percent below 10; inactive = the rest.

Test systems include NCI-H23 lung; NCI-H226 lung; NCI-H322M lung; HOP-62 NSCLC; NCI-H460 lung; HOP-92 NSCLC; NCI-H522 lung; A549/ATCC NSCLC; 786-0 renal; COLO 205 colon.
Assay in all cases: NCI-60 one-dose screen, 48 h (100 = growth as untreated, 0 = no growth, -100 = all killed)
Holding throughout (conditions): 10 µM unless noted

Consider `CN1CCN(Cc2ccc(NC(=O)c3cncc(C#Cc4c(N)ncc5ccc(C#N)cc45)c3)cc2C(F)(F)F)CC1`, for which the growth in the test on NCI-H23 lung was 47%; in the test on NCI-H226 lung, 3.8% (active); with NCI-H322M lung, -29.2% (active); with HOP-62 NSCLC it was 58.4%; in the test with NCI-H460 lung it was -73.8% (active); in the test with HOP-92 NSCLC, 13.9%. For the same molecule, the growth is -53.7% (active) with NCI-H522 lung, -65.6% (active) in the test with A549/ATCC NSCLC, -59.6% (active) in the test with 786-0 renal and 21.2% in the test with COLO 205 colon.
`COc1ccc2nc3cc(Cl)ccc3c(N3CCN(c4nccc(Nc5ccc(Cl)cc5)n4)CC3)c2c1`: the growth with NCI-H23 lung is 86.4%; with NCI-H226 lung, 99.8%; in the test with NCI-H322M lung it was 97.5%; in the test with HOP-62 NSCLC, 88.1%; in the test with NCI-H460 lung, 67%; with HOP-92 NSCLC it was 34.8%. The growth in the test with NCI-H522 lung was 51.8%; in the test with A549/ATCC NSCLC it was 76.4%; with 786-0 renal, 42.2%; with COLO 205 colon, 95.7%.
Regarding `CCN(CC)CCCNc1cc(OC)cc2nc3cc(Cl)ccc3nc12`, the growth in the test with NCI-H23 lung was -46.7% (active); with NCI-H226 lung, -20.8% (active); in the test on NCI-H322M lung it was -0.828% (active); in the test with HOP-62 NSCLC it was -47.3% (active); in the test on NCI-H460 lung, -16.2% (active); with HOP-92 NSCLC, -9.1% (active). Further, the growth with NCI-H522 lung is -63.2% (active); in the test on A549/ATCC NSCLC, -52.4% (active); in the test with 786-0 renal it was 2.95% (active); in the test with COLO 205 colon it was -99.3% (active).
Take `Cc1cc(N/N=C/c2nc(-c3ccc(Cl)cc3)oc2C)c2cc(Cl)ccc2n1`: the growth in the test on NCI-H23 lung is 111%; in the test on NCI-H226 lung, 98.4%; with NCI-H322M lung, 79.1%; in the test with HOP-62 NSCLC, 103%; in the test with NCI-H460 lung, -62.5% (active); in the test with HOP-92 NSCLC it was 69.5%. Also, the growth in the test on NCI-H522 lung is -1.87% (active); in the test with A549/ATCC NSCLC, 21.9%; in the test with 786-0 renal, -39.8% (active); with COLO 205 colon, 83.7%.
Turning to `COc1ccc(C/C(C)=C(\c2ccc(OCCN3CCCCCC3)cc2)c2ccc(OC(=O)C3CCCCC3)cc2)cc1`, the growth is 63.5% in the test on NCI-H23 lung; 78.3% with NCI-H226 lung; 73.5% in the test on NCI-H322M lung; 74.5% in the test on HOP-62 NSCLC; 38.1% with NCI-H460 lung; 19.6% in the test on HOP-92 NSCLC. In addition, the growth with NCI-H522 lung was 63.4%; in the test on A549/ATCC NSCLC, 65.2%; in the test on 786-0 renal, 68.9%; with COLO 205 colon, 10.5%.
For the molecule `COc1ccc(-c2cc(C(=O)N=Nc3c(O)[nH]c4ccccc34)no2)cc1`, the growth in the test with NCI-H23 lung is 101%; in the test on NCI-H226 lung, 94%; in the test with NCI-H322M lung it was 103%; in the test with HOP-62 NSCLC, 91.6%; with NCI-H460 lung, 102%; in the test on HOP-92 NSCLC, 100%. The growth is 82.4% in the test with NCI-H522 lung, 107% with A549/ATCC NSCLC, 104% in the test on 786-0 renal and 111% in the test on COLO 205 colon.
`COc1cc(OC)c(/C=C/S(=O)(=O)Cc2cnc(OC)c(N)c2)c(OC)c1`: the growth in the test on NCI-H23 lung is 30.8%; in the test with NCI-H226 lung, 64.3%; in the test on NCI-H322M lung it was 33.2%; in the test with HOP-62 NSCLC, 23.8%; with NCI-H460 lung it was 9.05% (active); with HOP-92 NSCLC it was 85.9%. The growth in the test with NCI-H522 lung is -2.15% (active); with A549/ATCC NSCLC it was 9.4% (active); in the test with 786-0 renal, 16.2%; with COLO 205 colon, -49.2% (active).
`CC(=O)C1=C(O)C=C2Oc3c(C(=O)/C=C/c4cc(Cl)cc(Cl)c4)c(O)c(C)c(O)c3[C@]2(C)C1=O`: the growth in the test on NCI-H23 lung is -42% (active); in the test with NCI-H226 lung it was -41.1% (active); in the test on NCI-H322M lung, -28.9% (active); in the test on HOP-62 NSCLC, -42.5% (active); with NCI-H460 lung, -5.02% (active); with HOP-92 NSCLC it was -22% (active). For the same molecule, the growth with NCI-H522 lung was -52.2% (active); in the test with A549/ATCC NSCLC, -27.1% (active); in the test with 786-0 renal, -34.9% (active); in the test on COLO 205 colon it was -70.3% (active).
On to `CC(=O)OC1Oc2cc(C)c(C)cc2-c2oc(=O)c(-c3cc4ccc(N(C)C)cc4oc3=O)cc21` (stereo not given), for which the growth with NCI-H23 lung is 46.9%; in the test with NCI-H226 lung, 59.2%; in the test with NCI-H322M lung, 78.9%; in the test with HOP-62 NSCLC, 82%; with NCI-H460 lung it was 65.4%; in the test on HOP-92 NSCLC, 77.8%. Moreover, the growth is 60.5% in the test on NCI-H522 lung, 70.5% in the test on A549/ATCC NSCLC, 74.1% in the test with 786-0 renal and 96.4% with COLO 205 colon.
With `CC/C=C\C[C@H](O)C/C=C1/C(=O)C=C[C@@H]1C/C=C\CCCC(N)=O`, the growth in the test on NCI-H23 lung is -38.3% (active); with NCI-H226 lung, -39.7% (active); in the test on NCI-H322M lung, 29.7%; with HOP-62 NSCLC, -15.6% (active); in the test on NCI-H460 lung, -9.93% (active); with HOP-92 NSCLC it was 37.6%. Besides, the growth with NCI-H522 lung was -19.3% (active); with A549/ATCC NSCLC it was -23.5% (active); with 786-0 renal it was -24.2% (active); with COLO 205 colon, -27.8% (active).
For the molecule `C=C1CC2(OC1=O)C(=O)Nc1ccccc12` (stereo not given), the growth was 67.7% in the test on NCI-H23 lung; 72.9% in the test on NCI-H226 lung; 93.8% in the test on NCI-H322M lung; 108% in the test with HOP-62 NSCLC; 77.8% in the test with NCI-H460 lung; 9.19% (active) in the test with HOP-92 NSCLC. The growth in the test with NCI-H522 lung is -45.7% (active); in the test on A549/ATCC NSCLC, 100%; with 786-0 renal, 76.2%; in the test with COLO 205 colon, 10.3%.
Turning to `COc1cnc2c(c1)C(=O)c1c-2n(CCCN2CCCC2)c(=O)c2cc([N+](=O)[O-])ccc12`, the growth in the test on NCI-H23 lung was -7.75% (active); in the test with NCI-H226 lung it was -79.4% (active); with NCI-H322M lung, -11.9% (active); with HOP-62 NSCLC, -16.8% (active); in the test with NCI-H460 lung, -60.1% (active); with HOP-92 NSCLC, 16.4%. Also, the growth in the test on NCI-H522 lung was -31% (active); with A549/ATCC NSCLC, -44.8% (active); with 786-0 renal, -90.9% (active); with COLO 205 colon, 2.24% (active).
Regarding `O=C(CN1CCN(c2cc3c(cc2F)c(=O)c(C(=O)O)cn3C2CC2)CC1)Nc1nc(-c2ccc(Cl)cc2)cs1`, the growth in the test on NCI-H23 lung was 16.5%; in the test with NCI-H226 lung, 43.3%; in the test on NCI-H322M lung, 28.1%; in the test on HOP-62 NSCLC, 25.7%; with NCI-H460 lung, 6.86% (active); in the test on HOP-92 NSCLC it was -5.35% (active). Also, the growth is 6.46% (active) in the test with NCI-H522 lung, 11.4% in the test on A549/ATCC NSCLC, 29.1% in the test with 786-0 renal and 63.2% in the test with COLO 205 colon.
As for `O=C1Nc2ccc(Br)cc2C12CC(c1ccccc1)=NN2` (stereo not given), the growth is 58.7% with NCI-H23 lung; 57.3% in the test with NCI-H226 lung; 35.2% with NCI-H322M lung; 51.6% in the test on HOP-62 NSCLC; 18.1% in the test with NCI-H460 lung; 58.2% in the test with HOP-92 NSCLC. Moreover, the growth is 20% in the test on NCI-H522 lung, 31.6% with A549/ATCC NSCLC, 46.8% in the test with 786-0 renal and 30.5% in the test on COLO 205 colon.
